According to PubChem BioAssay (NCATS):
Results filed as inconclusive are left out. Activity calls are given as the source filed them. Calls come from the whole dose curve; as a rule, active = well fitted cell-killing curve with a large enough effect; inconclusive = small, poorly fitted or top-dose-only effect, or effect the other way; inactive = no such curve, though single readings can be large or run the other way.

Key:
[1] = Viability qHTS for spleen associated tyrosine kinase inhibitor (SYKi) naive MV4-11 cells (AID 1963823); note: nearly all actives have a fitted effect of over 40% in size
Summary of the method: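 CellTiter-Glo luminescence, 10 min room-temperature incubation, gave viability. Cells: naive MV4-11 (500/well), treated 72 hr at 37 C, 5% CO2.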

[2] = Viability qHTS for spleen associated tyrosine kinase inhibitor (SYKi) drug resistant MV4-11 cells (AID 1963824); note: nearly all actives have a fitted effect of over 35% in size
Summary of the method: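 SYK inhibitor-resistant MV4-11 AML cells, 500 per well, added to predispensed compounds and incubated 72 hr at 37 C, 5% CO2. Viability measured by CellTiter-Glo luminescence after 10 min at room temperature.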
Potency is the fitted concentration of half-maximal effect.

Compound | Potency [1] | Potency [2]
COC1=CC(=O)O[C@@H](/C=C/c2ccccc2)C1 | inactive | inactive
CCCN1CCO[C@H]2c3cc(O)ccc3OC[C@@H]21 | inactive | inactive
C[C@]12CC[C@H](O[C@@H]3O[C@H](CO)[C@@H](O)[C@H](O)[C@H]3O[C@@H]3O[C@H](CO)[C@@H](O)[C@H](O)[C@H]3O)CC1=CC[C@@H]1[C@@H]2CC[C@]2(C)[C@@H](C3=CC(=O)OC3)CC[C@]12O | 6110 nM (active) | 4320 nM (active)
C[C@@H]1CCC/C=C/[C@H]2C[C@@H](O)C[C@@H]2[C@@H](O)/C=C/C(=O)O1 | 184 nM (active) | 146 nM (active)
CO[C@H]1[C@@H](O)[C@@H](C)O[C@@H](O[C@@H]2C=C3C(OC(C)=O)CC4(O)C(CC[C@]5(C)[C@@H](C6=CC(=O)OC6)CC[C@]45O)[C@@]3(C)CC2)[C@@H]1O (stereo partly specified) | 68.5 nM (active) | 76.9 nM (active)
C[C@H]1C(=O)O[C@H]2[C@H](O)[C@]34C5OC(=O)[C@]3(O[C@@H]3OC(=O)[C@H](O)C34[C@H](C(C)(C)C)[C@H]5O)C12O (stereo partly specified) | inactive | inactive
CC(=O)OC[C@]12[C@H](OC(C)=O)C(=O)[C@@H]3[C@@H](O)[C@@]14O[C@@]3(C)COC(=O)c1cccnc1[C@@H](C)[C@H](C)C(=O)O[C@@H]([C@H](OC(C)=O)[C@@H]2OC(C)=O)[C@]4(C)O | 5440 nM (active) | 5440 nM (active)
Clc1ccc(N2C[C@H]3CC[C@@H](C2)N3)nn1 | inactive | inactive
COC1CC(O[C@H]2CC[C@]3(C)C4CC[C@]5(C)[C@@H](C6=CC(=O)OC6)[C@@H](OC(C)=O)C[C@]5(O)C4CC[C@@H]3C2)OC(C)C1O[C@@H]1O[C@H](CO)[C@@H](O)[C@H](O)[C@H]1O (stereo partly specified) | 306 nM (active) | 243 nM (active)
O=C1CN=C(c2ccccc2Cl)c2cc(Br)ccc2N1 | inactive | inactive
CO[C@@H]1[C@H](O)[C@@H](O[C@@H]2C[C@H]3CC[C@@H]4C(CC[C@]5(C)[C@@H](C6=CC(=O)OC6)CC[C@]45O)[C@@]3(C)[C@H](O)C2)O[C@H](C)[C@@H]1O[C@@H]1O[C@H](CO)[C@@H](O)[C@H](O)[C@H]1O (stereo partly specified) | 96.8 nM (active) | 54.4 nM (active)
CC1CCCC(O)CC(=O)Cc2cc(O)cc(O)c2C(=O)O1 (stereo unspecified) | inactive | inactive
COC1CC(OC2CCC3(C=O)C(CCC4C3CCC3(C)C(C5=CC(=O)OC5)CCC43O)C2)OC(C)C1O (stereo unspecified) | 89.3 nM (active) | 70.9 nM (active)
CCN1C[C@]2(COC)[C@H](O)C[C@H](OC)[C@]34[C@@H]5C[C@]6(O)[C@H](OC(=O)c7ccccc7)[C@@H]5[C@@](O)([C@H]([C@H](OC)[C@H]23)[C@@H]14)[C@@H](O)[C@@H]6OC | inactive | inactive
C[C@]12CC[C@H](O)C[C@H]1CC[C@@H]1[C@@H]2[C@H](O)C[C@]2(C)[C@@H](c3ccc(=O)oc3)CC[C@]12O | 18.4 nM (active) | 14.6 nM (active)
COc1ccc2c(c1)/C(=C/c1cnc[nH]1)C(=O)N2 | 461 nM (active) | 1640 nM (active)
C=C(CO)C(=O)O[C@H]1C/C(C)=C/CC/C(CO)=C/[C@H]2OC(=O)C(=C)[C@H]12 | inactive | inactive
CO/C1=C\C(C)=C\[C@@H](C)[C@@H](O)[C@@H](C)C/C(C)=C/C=C/[C@H](OC)[C@@H]([C@@H](C)[C@@H](O)[C@H](C)[C@@]2(O)C[C@@H](O)[C@H](C)[C@@H](C(C)C)O2)OC1=O | 21.7 nM (active) | 17.2 nM (active)
C[C@@H]1O[C@@H](OC2CCC3(C=O)C(CCC4C3CCC3(C)C(C5=CC(=O)OC5)C(O)CC43O)C2)[C@H](O)[C@H](O)[C@H]1O[C@@H]1O[C@H](CO)[C@@H](O)[C@H](O)[C@H]1O (stereo partly specified) | 2170 nM (active) | 1720 nM (active)
CN1Cc2c(ccc3c2OCO3)[C@@H]2[C@H]1c1cc3c(cc1C[C@@H]2O)OCO3 | 3210 nM (active) | 2550 nM (active)
CC(C)(C)[C@]1(O)C[C@@H]2OC(=O)C[C@@]23C(=O)O[C@@H]2OC(=O)[C@@H](O)[C@]213 | inactive | inactive
COc1cccc(NCC(F)Cn2c3ccc(Br)cc3c3cc(Br)ccc32)c1 (stereo unspecified) | 2060 nM (active) | 2060 nM (active)
O=C(N[C@H]1CN2CCC1CC2)c1cc2cccc(Cl)c2s1 | 14600 nM (active) | 20600 nM (active)
